Laboratory results: PubChem BioAssay AID687001 (Broad Institute, 2013)
Measured potencies and affinities stand elsewhere. The source made the active and inactive calls.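 Rule for the calls: active = signal-lowering compounds whose fitted half-maximal concentration is at or below twice the top tested dose in every run; inconclusive = runs disagree, flat 30 to 70% inhibition, or poor curve fit; inactive = the rest.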

Target: Protein S100-A4 (Homo sapiens) (UniProt P26447)
Test: human S100A4 peptide interaction inhibition curves – biochemical, fluorescence polarization, cherry-picked hits, dose response (AID 687001)
Settings: FP, S100A4/TAMRA-myosin IIA peptide binding; series mostly up to 11 µM

Protein S100-A4 (Homo sapiens), sequence (P26447 whole entry, looked up): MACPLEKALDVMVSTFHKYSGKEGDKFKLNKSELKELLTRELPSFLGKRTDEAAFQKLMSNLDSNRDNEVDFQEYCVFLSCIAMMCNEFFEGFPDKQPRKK

outcome, inactive:
Cc1noc(C)c1NC(=O)Nc1ccc2c(c1)C(=O)N([C@H](C)CO)C[C@@H](C)[C@@H](CN(C)S(=O)(=O)c1ccc(Cl)cc1)OCCCC[C@H](C)O2
COc1ccc2[nH]c3c(c2c1)CCN1C(=O)N([C@@H](C)C(=O)NCc2ccccc2)C(=O)[C@]31C
CCOC(=O)c1cc(C)sc1/N=C/C1C(=O)CCCC1=O
CC=Cc1ccc2n(c1=O)C[C@@H]1N[C@H]2[C@H](C(=O)NC2CCCCC2)[C@H]1CO (mixture of isomers)
O=C(C[C@@H]1CC[C@@H]2[C@H](COC[C@H](O)CN2C(=O)c2cccnc2)O1)NCc1ccc(Cl)cc1
CCC(=O)N1[C@@H]2c3ccc(-c4ccncc4)c(=O)n3C[C@H]1[C@H](CO)[C@H]2C(=O)NC1Cc2ccccc2C1
Cn1cnc(S(=O)(=O)N[C@@H]2C=C[C@@H](CC(=O)NCC3CC3)O[C@H]2CO)c1
COc1ccc(Cl)cc1-c1cc(C(=O)N[C@H](C)c2ccccc2)[nH]n1
Cc1ccccc1OCC(=O)Nc1ccc(S(=O)(=O)N2CCCC2)cc1
CC(=O)Nc1ccc(S(=O)(=O)c2ccc([N+](=O)[O-])cc2)cc1
O=S(=O)(NC(=NCc1ccccc1)c1ccccc1)c1ccccc1
CC(C)C#Cc1cnc2c(c1)C(=O)N([C@H](C)CO)C[C@H](C)[C@H](CN(C)C(=O)Nc1ccc(F)cc1)O2
CN(C)CC(=O)N1CC2(C1)[C@@H](c1ccccc1)[C@@H](CO)N2S(C)(=O)=O
CCCCSc1nnc(-c2ccccc2N)c(=O)[nH]1
CCCc1cn(CC[C@@H]2CC[C@H](NC(=O)C3CCCC3)[C@H](CO)O2)nn1
Cc1cc(NC(=O)CCC(=O)N(Cc2ccco2)C2(C(=O)NC3CCCC3)CCC(C)CC2)no1 (centres undefined)
CC(C)n1nnnc1C1c2ccccc2C(=O)N1Cc1cccc(F)c1 (centres undefined)
COc1ccccc1[C@H]1C(c2ccc(F)cc2)=NN(c2ccccc2)[C@@H]1CO
Cc1cccc(NC(=O)CNC(=O)c2ccccc2Cl)n1
O=C(Cc1ccccn1)N[C@@H]1CC[C@@H](CCNS(=O)(=O)c2cccc(F)c2)O[C@H]1CO
N#C[C@@H]1[C@H](c2ccccc2C2=CCCCC2)[C@H](CO)N1C(=O)NC1CCCC1
O=C(c1ccncc1)N1C[C@@H]2[C@H](c3ccccc31)[C@@H](CO)N2C(=O)CN1CCOCC1
CCCc1cc(C(=O)Nc2cccc3ccccc23)n(C)n1
COc1ccccc1-c1noc2c1C(=O)N(Cc1cn(-c3ccc(Cl)cc3)nn1)CC2
COc1ccccc1S(=O)(=O)N[C@H]1CC[C@H](CC(=O)N2CCN(C)CC2)O[C@@H]1CO
COc1ccc(NC(=O)Nc2ccc3c(c2)C(=O)N([C@H](C)CO)C[C@H](C)[C@H](CN(C)Cc2ccc(C(F)(F)F)cc2)OCCCC[C@H](C)O3)cc1
NC1=NC(=O)C(CC(=O)c2ccc(Cl)cc2)S1 (centres undefined)
O=C1NC(Cc2ccc(Cl)cc2)COCc2cnnn2CCC1c1ccccc1 (centres undefined)
O=C1CNC[C@H]2[C@@H](c3ccc(C#CC4CCCC4)cc3)[C@@H](CO)N12
C[C@@H]1CCCCO[C@@H](CN(C)C(=O)Cc2ccccc2)[C@H](C)CN([C@@H](C)CO)C(=O)c2cc(NC(=O)Cc3ccccc3)ccc2O1
Cc1ccc(NC(=O)COC(=O)c2ccccc2F)cc1S(=O)(=O)N1CCCCC1
Cc1ccc(C(=O)C2=C(O)C(=O)N(Cc3cccnc3)C2c2cccc([N+](=O)[O-])c2)o1 (centres undefined)
Cc1ccc(CCNC(=O)c2cc(-c3ccncc3)nc3ccc(S(=O)(=O)N4CCOCC4)cc23)cc1
Cc1ccc(S(C)(=O)=O)cc1C(=O)OCC(=O)N(Cc1ccccc1)Cc1ccccc1
O=C(NCC[C@H]1CC[C@H](NS(=O)(=O)c2ccccc2)[C@@H](CO)O1)c1cc(Cl)cc(Cl)c1
CCNC(=O)NC(=O)CSc1cccc(C(F)(F)F)c1
COC(=O)C1=C(C)N(C)C(=O)NC1c1cc(Cl)c(O)c(OC)c1 (centres undefined)
COc1ccc(OCC(=O)N2CCN(S(=O)(=O)c3ccc(Cl)s3)CC2)cc1
CN1CCCCN2[C@@H](CO)[C@@H](c3ccc(C#CC4(O)CCCC4)cc3)[C@@H]2C1
